Here are results for 24 compounds from PubChem BioAssay (NCATS).

Experiment [1] can be described thus: Viability qHTS for spleen associated tyrosine kinase inhibitor (SYKi) naive MV4-11 cells (AID 1963823). Further: nearly all actives have a fitted effect of over 40% in size. The method in brief:
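Read-out: CellTiter-Glo luminescence. Exposure: 72 hr, 37 C, 5% CO2, 95% humidity. Cells: MV4-11 without SYK inhibitor history, 500/well, qHTS format.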

The nature of experiment [2]: Viability qHTS for spleen associated tyrosine kinase inhibitor (SYKi) drug resistant MV4-11 cells (AID 1963824). Further: nearly all actives have a fitted effect of over 35% in size. The method in brief: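 SYK-inhibitor-resistant MV4-11 AML cells were seeded at 500 per well onto compound and cultured 72 hours (37 °C, 5% CO2). CellTiter-Glo was then added, and after 10 min at room temperature, luminescence gave viability.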
Background: qHTS replaces the single test concentration by a dilution series.

Several values for one entry are separate records, joined by “and”; a condition that tells them apart may be missing. Identical values can stand only once. Inconclusive results are not listed. Unmarked numbers belong to inactive results. Activity calls are given as the source filed them. The call rests on the fitted dose curve; in most records, active means well fitted cell-killing curve with a large enough effect; inconclusive means small, poorly fitted or top-dose-only effect, or effect the other way; inactive means no such curve, though single readings can be large or run the other way.
Potency means the concentration at half of the fitted maximal effect.

Turning to `CN1CCN(c2nc(C3=C(c4c[nH]c5ccccc45)C(=O)NC3=O)c3ccccc3n2)CC1`, the Potency in experiment [1] was 206 nM (active) and 833 nM (active); in experiment [2], 461 nM (active) and 2.35 µM (active).
In the case of `CC(C)C(C(=O)N(C)C(C)C(N)=O)N(C)C(=O)C1CCCN1C(=O)/C=C/C=C/C(O)C(C)O` (stereo not drawn), the Potency result in experiment [1] and in experiment [2] was “inactive” each time.
With `C[C@@H]1CC[C@]2(C(=O)O[C@@H]3O[C@H](CO)[C@@H](O)[C@H](O)[C@H]3O)CC[C@]3(C)C(=CCC4[C@@]5(C)C[C@@H](O)[C@H](O)[C@@](C)(C(=O)O[C@H]6[C@H](O)C[C@@]7(C)C(CC[C@]8(C)C7CC=C7[C@H]9[C@](C(=O)O[C@@H]%10O[C@H](CO)[C@@H](O)[C@H](O)[C@H]%10O)(CC[C@@H](C)[C@@]9(C)O)CC[C@]78C)[C@@]6(CO)C(=O)O)C5CC[C@]43C)[C@@H]2[C@]1(C)O` (stereo partly drawn), in experiment [1], the viability (% of control) is 65.2% [at 9.25 µM]. Also, the viability, % of control in experiment [2] is 103% [at 9.25 µM].
Consider `C=C1C(=O)O[C@H]2C3=C(C)CCC[C@]3(C)C(=O)C[C@@H]12`, for which the Potency in experiment [1] was 1.3 µM (active); in experiment [2], 0.92 µM (active).
The like results for `C[C@@H]1Cc2c([nH]c3ccccc23)[C@@H](c2c(F)cc(/C=C/C(=O)O)cc2F)N1CC(C)(C)F` were, in that order, 23.5 µM (active) and 20.9 µM (active).
As for `COCC1OC(OC(C)(C)C2CCC3(C)C=C(C4CCC5C4(C)CC(O)C4OC(C(C)(C)OC6OC(CO)C(O)C(O)C6NC(C)=O)CCC45C)CCC3O2)C(NC(C)=O)C(O)C1O` (stereo not drawn), the viability (% of control) in experiment [1] was 92.4% [at 9.25 µM]. In experiment [2], the viability, % of control was 108% [at 9.25 µM].
For `CCOc1cn(-c2ccc(F)cc2C)nc1C(=O)Nc1ccc(Oc2ccnc3cc(OC)c(OC)cc23)c(F)c1`, the Potency in experiment [1] is 0.259 µM (active); in experiment [2], 0.651 µM (active).
For `C/C(=C\CO)CC/C=C(\C)C(=O)O[C@H]1[C@H](OC2OC=C(C(=O)O)C3CCC(C)(O)C23)O[C@H](CO)[C@@H](O)[C@@H]1O` (stereo partly drawn), the Potency result in experiment [1] and in experiment [2] was “inactive” throughout.
Regarding `C[C@H](NC(c1cccc2[nH]c(=O)c(=O)[nH]c12)P(=O)(O)O)c1ccc(Br)cc1` (stereo partly drawn), in experiment [1], the Potency entry is “inactive”. In addition, the Potency in experiment [2] is 14.6 µM (active).
As for `O=C(O)C[C@H]1CCC(=O)[C@@H]1C/C=C\CCOC1OC(CO)C(O)C(O)C1O` (stereo partly drawn), the Potency result in experiment [1] and in experiment [2] was “inactive” in each case.
Consider `O=C(O)CCc1cc2ccoc2cc1O[C@@H]1O[C@H](CO)[C@@H](O)[C@H](O)[C@H]1O`, for which the Potency entry in experiment [1] and in experiment [2] was “inactive” each time.
On to `CC(C)CC1NC(=O)C2CC3(O)c4ccccc4NC3N2C1=O` (stereo not drawn), for which the Potency entry in experiment [1] and in experiment [2] was “inactive” in each case.
Turning to `O=C(O)c1cccc(C(=O)CCC2OC(n3cnc4c(=O)[nH]cnc43)C(O)C2O)c1` (stereo not drawn), the Potency entry in experiment [1] and in experiment [2] was “inactive” throughout.
On to `CC1CC(=O)C2=C(C1)C1OC1C1(O)C2C(=O)c2cccc(O)c2C1O` (stereo not drawn), for which the Potency entry in experiment [1] and in experiment [2] was “inactive” throughout.
Take `O=C(O)/C=C/c1ccc(O)c(O[C@@H]2O[C@H](CO)[C@@H](O)[C@H](O)[C@H]2O)c1`: the Potency result in experiment [1] and in experiment [2] was “inactive” in each case.
Consider `Oc1ccc(Nc2nc(-c3ccc(Cl)cc3)cs2)cc1`, for which the values for the Potency in experiment [1] and in experiment [2] were 5.8 µM (active) and 2.06 µM (active), respectively.
With `CC(=O)O[C@@]1(C)[C@@H]2CC(=C(C)C)C(=O)C[C@@]2(C)CC[C@H]1OC(=O)C1(C)OC1C` (stereo partly drawn), the Potency entry in experiment [1] and in experiment [2] was “inactive” each time.
For `O=C(Cc1ccc(Cl)cc1)Nc1cnccc1C(=O)O`, the Potency result in experiment [1] and in experiment [2] was “inactive” in each case.
For the compound `CC/C=C\CC1C(=O)CCC1CC(=O)OC` (stereo not drawn), the Potency entry in experiment [1] and in experiment [2] was “inactive” each time.
Consider `CC1(C)OC(=O)CC(O)C2(C)C1CC(=O)C1(C)C2C(O)CC2(C)C(c3ccoc3)OC(=O)C3OC321` (stereo not drawn), for which the Potency entry in experiment [1] and in experiment [2] was “inactive” in each case.
For `O=C(Nc1ncc(SCCN2CCCC2)s1)C1(c2ccc(S(=O)(=O)C3CC3)cc2)CC1C1CCCCC1` (stereo not drawn), the Potency in experiment [1] and in experiment [2] was 8.2 µM (active) in each case.
Consider `C=C1C(=O)O[C@@H]2[C@H]3C(C)=CC(=O)C3=C(C)[C@@H](OC(=O)/C(C)=C\C)[C@H](O)[C@@H]12`, for which the values for the Potency in experiment [1] and in experiment [2] were 3.21 µM (active) and 1.43 µM (active), respectively.
The like results for `CC/C=C\CCO[C@@H]1O[C@H](CO)[C@@H](O)[C@H](O)[C@H]1O` were, in that order, “inactive” and “inactive”.
The like results for `C=C(C(=O)O)C1CC2=C(C)C(=O)CC2C(C)CC1O` (stereo not drawn) were, in that order, 4.61 µM (active) and 3.66 µM (active).
